About 79,000 compounds went through this panel and 15% of them were active in at least one assay; those are over-represented in the sample as a whole. Activity calls are given as the source filed them. Rule as the data show it: active = growth inhibition above about 70%; inactive = the rest.
What was measured:
[1] = NCI Yeast Anticancer Drug Screen. Data for the rad52 strain (AID 147);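 also: 0% = growth of vehicle-treated control cultures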; settings: S. cerevisiae rad52 mutant growth inhibition, active compounds read high
Summary of the method: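 Screen used a yeast mutant impaired in DNA repair. After compound exposure, growth was measured. Values reflect inhibition compared with vehicle-treated cells.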

[2] = NCI Yeast Anticancer Drug Screen. Data for the rad50EPP+ strain (AID 151);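 also: 0% = growth of vehicle-treated control cultures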; settings: S. cerevisiae rad50 mutant strain, active compounds read high
Summary of the method: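 Exposing the rad50EPP+ strain to each compound, growth was compared with vehicle-only cultures to give inhibition.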

[3] = NCI Yeast Anticancer Drug Screen. Data for the mgt1 strain (AID 153); settings: S. cerevisiae mgt1 mutant growth inhibition, active compounds read high
Summary of the method: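 Genetically defined yeast (mgt1) treated with compound; inhibition of growth expressed against vehicle-treated controls.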

[4] = NCI Yeast Anticancer Drug Screen. Data for the rad50 strain (AID 155);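 also: 0% = growth of vehicle-only cultures of the same strain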; settings: S. cerevisiae rad50 strain growth inhibition, active compounds read high
Summary of the method: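 Relative growth inhibition (compound vs vehicle) was measured in yeast with a defined repair-gene alteration.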

[5] = NCI Yeast Anticancer Drug Screen. Data for the mec2-1 strain (AID 157); settings: S. cerevisiae mec2-1 strain, active compounds read high
Summary of the method: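 Readout is yeast growth inhibition, normalised to vehicle-treated controls, in the mec2-1 strain exposed to compound.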

[6] = NCI Yeast Anticancer Drug Screen. Data for the rad14 strain (AID 159);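 also: 0% = growth of vehicle-treated control cultures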; settings: S. cerevisiae rad14 strain growth inhibition, active compounds read high
Summary of the method: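 Screen for anticancer potential: a yeast strain altered in DNA damage repair is grown with compound, and reduced growth is quantified against vehicle controls.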

[7] = NCI Yeast Anticancer Drug Screen. Data for the sgs1 mgt1 strain (AID 161);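 also: 0% = growth of cultures given vehicle only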; settings: S. cerevisiae sgs1 mgt1 strain, active compounds read high
Summary of the method: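 Percent growth inhibition was derived by comparing compound-exposed mutant yeast with vehicle-exposed cultures. The strain carries alterations in DNA damage repair.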

[8] = NCI Yeast Anticancer Drug Screen. Data for the CLN2oe strain (AID 163);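 also: 0% = growth of vehicle-only control cultures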; settings: S. cerevisiae CLN2oe strain, active compounds read high
Summary of the method: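 Values reflect how much compound exposure reduced yeast growth, referenced to vehicle-exposed cells. Assay organism is a strain with a defined genetic change affecting cell-cycle control.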

[9] = NCI Yeast Anticancer Drug Screen. Data for the cln2 rad14 strain (AID 165);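 also: 0% = growth equal to vehicle treated cultures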; settings: S. cerevisiae cln2 rad14 strain, active compounds read high
Summary of the method: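 Relative to vehicle controls, growth inhibition of compound-treated cln2 rad14 yeast was recorded.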

[10] = NCI Yeast Anticancer Drug Screen. Data for the bub3 strain (AID 167); settings: S. cerevisiae bub3 mutant strain, active compounds read high
Summary of the method: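 Screening used yeast with an engineered genetic alteration affecting cell cycle control. Compound-exposed cultures were compared with vehicle cultures, and reduced growth was taken as inhibition.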

[11] = NCI Yeast Anticancer Drug Screen. Data for the wt2 strain (AID 169);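 also: 0% = growth of vehicle-treated yeast cultures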; settings: S. cerevisiae wt2 strain growth inhibition, active compounds read high
Summary of the method: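 Values express reduction in yeast growth under compound treatment, referenced to vehicle-treated cells.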

[12] = NCI Yeast Anticancer Drug Screen. Data for the mlh1 strain (AID 171);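 also: 0% = growth of vehicle-treated control cultures of the same strain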; settings: S. cerevisiae mlh1 strain growth inhibition, active compounds read high
Summary of the method: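 Steps: expose the defined-mutant yeast strain to compound; expose a parallel culture to vehicle; measure growth; express compound effect as inhibition relative to the vehicle culture.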

[13] = NCI Yeast Anticancer Drug Screen. Data for the sgs1 strain (AID 173);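 also: 0% = growth of vehicle-only control cultures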; settings: S. cerevisiae sgs1 mutant, active compounds read high
Summary of the method: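 Treat defined-mutant yeast with compound; measure growth; calculate inhibition relative to vehicle-treated cells.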

[14] = NCI Yeast Anticancer Drug Screen. Data for the mlh1 rad18 strain (AID 175); settings: S. cerevisiae mlh1 rad18 strain growth inhibition, active compounds read high
Summary of the method: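 Test agents were incubated with a yeast strain of defined genotype (DNA damage repair defect). Inhibition of growth was derived by comparison with vehicle-exposed cultures.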

[15] = NCI Yeast Anticancer Drug Screen. Data for the rad18 strain (AID 177); settings: S. cerevisiae rad18 mutant growth inhibition, active compounds read high
Summary of the method: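 A genetically defined yeast mutant impaired in DNA damage repair was treated with test compounds, then its growth was measured against cultures receiving vehicle alone.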

[16] = NCI Yeast Anticancer Drug Screen. Data for the wt1 strain (AID 149);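 also: 0% = growth of vehicle-treated wt1 cultures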; settings: S. cerevisiae wt1 strain (SPY 50644) growth inhibition, active compounds read high
Summary of the method: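 Using yeast strain wt1, compound-induced growth inhibition was determined against vehicle-treated cultures.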

[17] = at 5.0 µM (retest, dose inferred, filed as 0.5)
[18] = at 50.0 µM (retest, dose inferred, filed as 5.0)

Measured: growth inhibition

OC1(C#CI)CCCCC1
inactive: [1]; at 1.2 µM 1% | [1]; at 3.7 µM 43% | [2]; at 1.2 µM -16% | [2]; at 3.7 µM 40% | [3]; at 1.2 µM -7% | [3]; at 3.7 µM -3% | [4]; at 1.2 µM -6% | [4]; at 3.7 µM 58% | [4]; [17] 67% | [5]; at 1.2 µM -4% | [5]; at 3.7 µM 6% | [5]; [17] -18% | [6]; at 1.2 µM -2% | [6]; at 3.7 µM 32% | [7]; [17] -20% | [8]; at 1.2 µM -11% | [8]; at 3.7 µM -5% | [9]; [17] -28% | [10]; at 1.2 µM -19% | [10]; at 3.7 µM 12% | [10]; [17] -35% | [11]; at 1.2 µM -7% | [11]; at 3.7 µM 28% | [12]; at 1.2 µM -14% | [12]; at 3.7 µM 17% | [13]; at 1.2 µM 1% | [13]; at 3.7 µM 37% | [14]; [17] -52% | [15]; at 1.2 µM 3% | [15]; at 3.7 µM 60%
active: [1]; at 11.0 µM 96% | [1]; at 33.0 µM 98% | [1]; at 100.0 µM 99% | [2]; at 11.0 µM 96% | [2]; at 33.0 µM 99% | [2]; at 100.0 µM 99% | [3]; at 11.0 µM 88% | [3]; at 33.0 µM 99% | [3]; at 100.0 µM 99% | [4]; at 11.0 µM 98% | [4]; at 33.0 µM 99% | [4]; [18] 97% | [4]; at 50.0 µM 99.7% | [4]; at 100.0 µM 99% | [5]; at 11.0 µM 89% | [5]; at 33.0 µM 99% | [5]; [18] 98% | [5]; at 50.0 µM 99.5% | [5]; at 100.0 µM 100% | [6]; at 11.0 µM 98% | [6]; at 33.0 µM 99% | [6]; at 100.0 µM 100% | [7]; [18] 97% | [7]; at 50.0 µM 98.6% | [8]; at 11.0 µM 82% | [8]; at 33.0 µM 99% | [8]; at 100.0 µM 99% | [9]; [18] 98% | [9]; at 50.0 µM 99.2% | [10]; at 11.0 µM 97% | [10]; at 33.0 µM 99% | [10]; [18] 97% | [10]; at 50.0 µM 99.3% | [10]; at 100.0 µM 99% | [11]; at 11.0 µM 98% | [11]; at 33.0 µM 99% | [11]; at 100.0 µM 100% | [12]; at 11.0 µM 96% | [12]; at 33.0 µM 99% | [12]; at 100.0 µM 99% | [13]; at 11.0 µM 96% | [13]; at 33.0 µM 99% | [13]; at 100.0 µM 99% | [14]; [18] 97% | [14]; at 50.0 µM 99.1% | [15]; at 11.0 µM 96% | [15]; at 33.0 µM 99% | [15]; at 100.0 µM 99%

COc1ccc(N=c2cc(-c3ccccc3)oc3ccccc23)cc1
inactive: [1]; at 1.2 µM 1% | [1]; at 3.7 µM 2% | [1]; at 11.0 µM 1% | [1]; at 33.0 µM -1% | [1]; at 100.0 µM -3% | [16]; at 1.2 µM 0% | [16]; at 3.7 µM 1% | [16]; at 11.0 µM 2% | [16]; at 33.0 µM 1% | [16]; at 100.0 µM -6% | [3]; at 1.2 µM 0% | [3]; at 3.7 µM 1% | [3]; at 11.0 µM -2% | [3]; at 33.0 µM 13% | [3]; at 100.0 µM -6% | [4]; at 1.2 µM 0% | [4]; at 3.7 µM 0% | [4]; [17] 11% | [4]; at 11.0 µM 1% | [4]; at 33.0 µM 0% | [4]; [18] 3% | [4]; at 50.0 µM 57.5% | [4]; at 100.0 µM -4% | [5]; at 1.2 µM -3% | [5]; at 3.7 µM -2% | [5]; [17] -4% | [5]; at 11.0 µM -3% | [5]; at 33.0 µM -4% | [5]; [18] 6% | [5]; at 50.0 µM 27.6% | [5]; at 100.0 µM -7% | [6]; at 1.2 µM -3% | [6]; at 3.7 µM -3% | [6]; at 11.0 µM 0% | [6]; at 33.0 µM -2% | [6]; at 100.0 µM -5% | [7]; [17] 1% | [7]; [18] 17% | [8]; at 1.2 µM -6% | [8]; at 3.7 µM -1% | [8]; at 11.0 µM -6% | [8]; at 33.0 µM -8% | [8]; at 100.0 µM -10% | [9]; [17] -7% | [9]; [18] -1% | [9]; at 50.0 µM 3.85% | [10]; at 1.2 µM -3% | [10]; at 3.7 µM -6% | [10]; [17] -1% | [10]; at 11.0 µM -1% | [10]; at 33.0 µM -4% | [10]; [18] -85% | [10]; at 100.0 µM -1% | [11]; at 1.2 µM 0% | [11]; at 3.7 µM -2% | [11]; at 11.0 µM -1% | [11]; at 33.0 µM -3% | [11]; at 100.0 µM -6% | [12]; at 1.2 µM 0% | [12]; at 3.7 µM -1% | [12]; at 11.0 µM -1% | [12]; at 33.0 µM -4% | [12]; at 100.0 µM -5% | [13]; at 1.2 µM -1% | [13]; at 3.7 µM 1% | [13]; at 11.0 µM -2% | [13]; at 33.0 µM -3% | [13]; at 100.0 µM -4% | [14]; [17] -2% | [14]; [18] 26% | [15]; at 1.2 µM -2% | [15]; at 3.7 µM 0% | [15]; at 11.0 µM -1% | [15]; at 33.0 µM -6% | [15]; at 100.0 µM -8%
active: [7]; at 50.0 µM 87.1% | [10]; at 50.0 µM 95.5% | [14]; at 50.0 µM 76.2%

From PubChem BioAssay (NCI)
